Test results: PubChem BioAssay AID1159580 (chemical genetic matrix, 2015)
In all, about 5,500 compounds went through this assay and about 2,000 (36%) were called active. About 18% were inconclusive and are not listed. Cut-off read from the data, not from the text of the source: active = normalized growth mostly below about 0.91 (no sharp cut-off); inconclusive = no clear call, values can overlap the other calls; inactive = mostly above about 0.92. The list shows a part of the results.

Test: chemical genetic growth profiling, strain panel (AID 1159580);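 note: tested at 20 µM; growth read once vehicle control cultures reached saturation at 30 °C; 1 = growth at the plate median or of vehicle wells; lower values mean less growth of the strain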
Details: S. cerevisiae deletion strains, growth OD
[1] = locus YAL040C, strain CLN3, active compounds read low
[2] = locus YCL061C, strain MRC1 (second series), active compounds read low
[3] = locus YDR363W, strain ESC2, active compounds read low
[4] = locus YER002W, strain NOP16, active compounds read low
[5] = locus YJR075W, strain HOC1, active compounds read low
[6] = locus YMR263W, strain SAP30, active compounds read low
[7] = locus YNL153C, strain GIM3, active compounds read low
[8] = locus YNL175C, strain NOP13, active compounds read low
[9] = locus YNL197C, strain WHI3, active compounds read low
[10] = locus YNL224C, strain SQS1, active compounds read low
[11] = locus YOR083W, strain WHI5 (second series), active compounds read low
[12] = locus YAL021C, strain ccr4, active compounds read low
[13] = locus YAL026C, strain drs2, active compounds read low
[14] = locus YAL030W, strain snc1, active compounds read low
[15] = locus YBL061C, strain skt5, active compounds read low
[16] = locus YBR009C, strain hhf1, active compounds read low
[17] = locus YBR023C, strain chs3, active compounds read low
[18] = locus YBR171W, strain sec66, active compounds read low
[19] = locus YBR231C, strain swc5, active compounds read low
[20] = locus YBR279W, strain paf1, active compounds read low
[21] = locus YCL011C, strain gbp2, active compounds read low
[22] = locus YCL016C, strain dcc1, active compounds read low
[23] = locus YCL061C, strain MRC1, active compounds read low
[24] = locus YCL069W, strain vba3, active compounds read low
[25] = locus YCR088W, strain abp1, active compounds read low
[26] = locus YDL005C, strain med2, active compounds read low
[27] = locus YDL040C, strain nat1, active compounds read low
[28] = locus YDR001C, strain nth1, active compounds read low
[29] = locus YDR069C, strain doa4, active compounds read low
[30] = locus YDR137W, strain rgp1, active compounds read low
[31] = locus YDR159W, strain sac3, active compounds read low
[32] = locus YDR297W, strain sur2, active compounds read low
[33] = locus YDR334W, strain swr1, active compounds read low
[34] = locus YDR335W, strain msn5, active compounds read low
[35] = locus YDR392W, strain spt3, active compounds read low
[36] = locus YEL003W, strain gim4, active compounds read low
[37] = locus YEL037C, strain rad23, active compounds read low
[38] = locus YEL061C, strain CIN8 (second series), active compounds read low
[39] = locus YER015W, strain faa2, active compounds read low
[40] = locus YER016W, strain bim1, active compounds read low
[41] = locus YER111C, strain swi4, active compounds read low
[42] = locus YER155C, strain BEM2 (second series), active compounds read low
[43] = locus YFR010W, strain ubp6, active compounds read low
[44] = locus YGL167C, strain pmr1, active compounds read low
[45] = locus YGL173C, strain kem1, active compounds read low
[46] = locus YGL227W, strain vid30, active compounds read low
[47] = locus YGL240W, strain doc1, active compounds read low
[48] = locus YGL253W, strain hxk2, active compounds read low
[49] = locus YHR013C, strain ard1, active compounds read low
[50] = locus YHR027C, strain rpn1, active compounds read low
[51] = locus YHR142W, strain chs7, active compounds read low
[52] = locus YJL092W, strain hpr5, active compounds read low
[53] = locus YJL095W, strain BCK1 (second series), active compounds read low
[54] = locus YJL115W, strain asf1, active compounds read low
[55] = locus YJL129C, strain trk1, active compounds read low
[56] = locus YJL154C, strain vps35, active compounds read low
[57] = locus YJL164C, strain tpk1, active compounds read low
[58] = locus YJL166W, strain qcr8, active compounds read low
[59] = locus YJL187C, strain SWE1, active compounds read low
[60] = locus YKL160W, strain elf1, active compounds read low
[61] = locus YKR026C, strain gcn3, active compounds read low
[62] = locus YKR091W, strain srl3, active compounds read low
[63] = locus YLL001W, strain dnm1, active compounds read low
[64] = locus YLL026W, active compounds read low
[65] = locus YLL041C, strain sdh2, active compounds read low
[66] = locus YLR027C, strain aat2, active compounds read low
[67] = locus YLR221C, strain rsa3, active compounds read low
[68] = locus YLR258W, strain gsy2, active compounds read low
[69] = locus YLR262C, strain YPT6 (second series), active compounds read low
[70] = locus YLR320W, strain mms22, active compounds read low
[71] = locus YLR342W, strain FKS1, active compounds read low
[72] = locus YLR357W, strain rsc2, active compounds read low
[73] = locus YLR370C, strain arc18, active compounds read low
[74] = locus YLR384C, strain iki3, active compounds read low
[75] = locus YML120C, strain ndi1, active compounds read low
[76] = locus YMR058W, strain fet3, active compounds read low
[77] = locus YMR125W, strain sto1, active compounds read low
[78] = locus YMR129W, active compounds read low
[79] = locus YMR205C, strain PFK2, active compounds read low
[80] = locus YMR231W, strain pep5, active compounds read low
[81] = locus YNL071W, strain lat1, active compounds read low
[82] = locus YNL209W, strain ssb2, active compounds read low
[83] = locus YNL248C, strain rpa49, active compounds read low
[84] = locus YNL322C, strain KRE1 (second series), active compounds read low
[85] = locus YNR049C, strain mso1, active compounds read low
[86] = locus YOR001W, strain rrp6, active compounds read low
[87] = locus YOR070C, strain gyp1, active compounds read low
[88] = locus YOR080W, strain dia2, active compounds read low
[89] = locus YOR083W, strain WHI5, active compounds read low
[90] = locus YOR106W, strain vam3, active compounds read low
[91] = locus YOR265W, strain rbl2, active compounds read low
[92] = locus YOR270C, strain vph1, active compounds read low
[93] = locus YOR290C, strain snf2, active compounds read low
[94] = locus YPL051W, strain arl3, active compounds read low
[95] = locus YPL078C, strain atp4, active compounds read low
[96] = locus YPL106C, strain sse1, active compounds read low
[97] = locus YPL240C, strain hsp82, active compounds read low

Measured: normalized growth

CC[N+](CC)(CC)CC
inactive: [1] 1.02 | [2] 1 | [3] 0.99 | [4] 0.989 | locus YGR078C, strain PAC10, active compounds read low 1 | locus YGR229C, strain SMI1, active compounds read low 1.02 | [5] 1.02 | [6] 0.994 | locus YMR307W, strain GAS1, active compounds read low 0.991 | [7] 0.986 | [8] 0.981 | [9] 1.01 | [10] 0.997 | [11] 0.999

CC#CC1(O)CCC2C3CCC4=CC(=O)CCC4=C3C(c3ccc(N(C)C)cc3)CC21C (stereo unspecified)
inactive: [12] 0.982 | [13] 0.996 | [14] 0.989 | [15] 0.999 | [16] 0.998 | [17] 0.993 | [18] 1.01 | [19] 1 | [20] 0.993 | [21] 1 | [22] 1.01 | [23] 1.01 | [24] 1 | [25] 0.997 | [26] 1.01 | [27] 0.997 | [28] 1 | [29] 0.994 | [30] 1.01 | [31] 1.01 | locus YDR195W, strain ref2 1.07 | [32] 0.996 | [33] 1.02 | [34] 0.998 | [35] 0.966 | [36] 0.995 | [37] 0.99 | [38] 1.01 | [39] 0.996 | [40] 0.996 | [41] 1.01 | [42] 1.01 | [43] 1.03 | [44] 1 | [45] 1 | [46] 1.01 | [47] 0.987 | [48] 1 | [49] 0.995 | [50] 1 | [51] 0.997 | [52] 1 | [53] 0.998 | [54] 1.02 | [55] 0.946 | [56] 1 | [57] 0.983 | [58] 0.99 | [59] 1.02 | [60] 0.99 | [61] 0.993 | [62] 0.996 | [63] 1.01 | [64] 0.999 | [65] 1 | [66] 0.997 | [67] 0.988 | [68] 0.996 | [69] 0.96 | [70] 1 | [71] 0.995 | [72] 1.13 | [73] 0.993 | [74] 0.996 | [75] 0.998 | [76] 1.02 | [77] 1.11 | [78] 0.991 | [79] 0.998 | [80] 1 | [81] 1 | [82] 0.993 | [83] 1.07 | [84] 1.01 | [85] 1 | [86] 0.996 | [87] 0.991 | [88] 1.01 | [89] 0.976 | [90] 0.986 | [91] 0.994 | [92] 0.924 | [93] 1.04 | [94] 0.988 | [95] 1.01 | [96] 0.964 | [97] 0.985

CC#C[C@]1(O)CC[C@H]2[C@@H]3CCC4=CC(=O)CCC4=C3[C@@H](c3ccc(N(C)C)cc3)C[C@@]21C
inactive: [1] 0.978 | [2] 0.98 | locus YDR150W, strain NUM1, active compounds read low 0.981 | [3] 1.01 | [4] 1 | [5] 0.965 | [6] 0.984 | locus YNL128W, strain TEP1, active compounds read low 1.04 | [7] 0.951 | [8] 0.983 | [9] 0.998 | [10] 0.979 | locus YNL322C, strain KRE1, active compounds read low 0.965 | [11] 0.991 | locus YPL055C, strain LGE1, active compounds read low 0.99

C=CC[C@]1(O)CCC2C3CCC4=CC(=O)CCC4=C3C=C[C@@]21C (stereo partly specified)
inactive: [12] 0.989 | [13] 0.975 | [14] 0.994 | [15] 0.989 | [16] 0.988 | [17] 0.986 | [18] 0.975 | [19] 0.988 | [20] 0.996 | [21] 1.01 | [22] 0.998 | [23] 0.998 | [24] 0.999 | [25] 0.987 | [26] 0.996 | [27] 0.991 | [28] 0.995 | [29] 0.996 | [31] 0.997 | locus YDR195W, strain ref2 1.05 | [32] 0.985 | [33] 0.997 | [34] 1.01 | [36] 0.992 | [37] 0.995 | [38] 0.993 | [39] 0.997 | [40] 0.996 | [41] 0.998 | [43] 1.01 | [44] 0.992 | [45] 0.99 | [46] 0.995 | [47] 0.989 | [48] 0.985 | [49] 0.935 | [50] 0.996 | locus YHR030C, strain SLT2, active compounds read low 0.992 | locus YHR079C, strain IRE1, active compounds read low 1 | [51] 0.944 | [52] 0.984 | [53] 1 | locus YJL095W, strain BCK1, active compounds read low 0.909 | [54] 0.991 | [55] 0.91 | [56] 0.995 | [57] 1 | [58] 0.982 | [59] 0.993 | locus YJR066W, strain TOR1, active compounds read low 0.946 | [60] 0.984 | [61] 0.977 | [62] 0.996 | [63] 1 | [64] 0.995 | [65] 0.991 | [66] 1 | locus YLR113W, strain HOG1, active compounds read low 0.884 | [67] 0.986 | [68] 0.991 | [71] 0.969 | [72] 0.999 | [73] 0.982 | [74] 1 | [75] 0.98 | [76] 0.993 | [77] 1 | [78] 0.993 | [79] 0.895 | [80] 0.995 | locus YNL183C, strain NPR1, active compounds read low 0.93 | [82] 1 | [83] 1.01 | [84] 0.999 | [85] 0.997 | [86] 0.99 | [87] 0.982 | [88] 0.998 | [89] 0.994 | [90] 1.01 | locus YOR231W, strain MKK1, active compounds read low 0.985 | [91] 0.998 | [92] 0.872 | [93] 0.953 | [94] 0.988 | [95] 1.02 | [96] 1.04 | [97] 0.991 | locus YPL256C, strain CLN2, active compounds read low 0.993
active: [30] 0.806 | [35] 0.551 | [42] 0.815 | [69] 0.804 | [70] 0.838 | [81] 0.817
